Assay results: the supplement of paper PMC4683952
Structures can show the parent of a compound that is named as a salt. Among all 1,200 compounds or so, about 50 (4%) showed activity. Rule as the data show it: all actives reach 1.3 or more but so do some inactives. What follows is part of a selection rich in actives, with near analogues and random picks from the rest.

Tested on: Lgr5 (MarsCy1-Lgr5-EGFP, U2OS)
Assay: cell-surface Lgr5 expression (SCi1 fluorescence, background-subtracted) relative to WT DMSO (fold of DMSO control); higher = more Lgr5 at the plasma membrane, active = hit call of the paper
Details: U2OS MarsCy1-Lgr5-EGFP stable; treatment time: overnight; 16 µM; library: Johns Hopkins Clinical Compound Library

| SMILES | cell-surface Lgr5 expression |
| --- | --- |
| COc1cc(C2c3cc4c(cc3C(O)C(CO)C2C(=O)O)OCO4)cc(OC)c1OC.COc1cc(C2c3cc4c(cc3C(O)C(CO)C2C(=O)O)OCO4)cc(OC)c1OC.COc1cc(C2c3cc4c(cc3C(O)C3COC(=O)C23)OCO4)cc(OC)c1OC.COc1cc(C2c3cc4c(cc3C(O)C3COC(=O)C23)OCO4)cc(OC)c1OC (stereo unspecified) [Podophyllum resin] | 1.55 (active) |
| CC(N)C(O)c1ccccc1 (stereo unspecified) [Norephedrine Hydrochloride (Phenylpropanolamine)] | 1.19 (inactive) |
| C=C[C@H]1CN2CC[C@H]1C[C@@H]2[C@@H](O)c1ccnc2ccccc12 [Cinchonine sulfate] | 1.25 (inactive) |
| CCN(CC)C(=O)N[C@H]1C=C2c3cccc4[nH]cc(c34)C[C@H]2N(C)C1 [Lisuride] | 1.1 (inactive) |
| [S]=[Sb][S][Sb]=[S] [Antimony (III) sulfide] | 1.26 (inactive) |
| NC(=O)CN1CC(O)CC1=O (stereo unspecified) [Oxiracetam] | 1.36 (active) |
| COc1ccc(O)c(C(C)(C)C)c1.COc1ccc(O)cc1C(C)(C)C [Butylated hydroxyanisole] | 1.15 (inactive) |
| C=CCN1C[C@H](C(=O)N(CCCN(C)C)C(=O)NCC)C[C@@H]2c3cccc4[nH]cc(c34)C[C@H]21 [Cabergoline] | 0.958 (inactive) |
| ClC1=C(Cl)C2(Cl)C(CBr)CC1(Cl)C2(Cl)Cl (stereo unspecified) [Bromocyclen] | 1.24 (inactive) |
| C[C@]12Cc3c[nH]nc3C[C@@H]1CC[C@@H]1[C@@H]2CC[C@@]2(C)[C@H]1CC[C@]2(C)O [Stanozolol] | 1.03 (inactive) |
| C[C@]12CCC(=O)C(O)=C1CC[C@@H]1[C@@H]2CC[C@]2(C)C(=O)CC[C@@H]12 [Formestane (4-Androsten-4-ol-3,17-dione)] | 1.18 (inactive) |
| C[C@]12CC[C@H](O)CC1=CC[C@@H]1[C@@H]2CC[C@]2(C)C(=O)CC[C@@H]12 [Prasterone (DHEA, dehydroepiandrosterone)] | 1.33 (active) |
| C[C@]12CC[C@H](O)CC1=CC[C@@H]1[C@@H]2CC[C@]2(C)C(=O)CC[C@@H]12 [Prasterone (dehydroisoandrosterone)] | 1.09 (inactive) |
| C=C1C[C@@H]2[C@H](CC[C@]3(C)C(=O)CC[C@@H]23)[C@@]2(C)C=CC(=O)C=C12 [Exemestane] | 1.48 (inactive) |
| C=CCN=C=S [Allyl isothiocyanate] | 0.99 (inactive) |
| N[C@@H](Cc1ccc(N(CCCl)CCCl)cc1)C(=O)O [Melphalan] | 1.14 (inactive) |
| CN(C)C(=O)Oc1cc(OC(=O)N(C)C)cc(C(O)CNC(C)(C)C)c1 (stereo unspecified) [Bambuterol] | 1.21 (inactive) |
| CC(C)(C)NCC(O)c1ccccc1Cl (stereo unspecified) [Tulobuterol] | 1.42 (active) |
| C1CN1c1nc(N2CC2)nc(N2CC2)n1 [Triethylenemelamine] | 1.39 (inactive) |
| [O-][n+]1ccccc1[S-].[O-][n+]1ccccc1[S-].[Zn+2] [Pyrithione zinc (1-Hydroxypyridine-2-Thione Zinc Salt)] | 0.923 (inactive) |
| CN1C[C@H](C(=O)N[C@]2(C)O[C@@]3(O)[C@@H]4CCCN4C(=O)[C@H](Cc4ccccc4)N3C2=O)C[C@@H]2c3cccc4[nH]cc(c34)C[C@H]21 [Dihydroergotamine methanesulfonate] | 0.612 (inactive) |
